Screening data from PubChem.
Many of the other results were omitted from the sample, so hits are more common in it than they were.
Tg IFNy HTS: T. gondii growth inhibition under IFN-gamma | 69,000 compounds, 3.8% hits | Toxoplasma gondii growth in IFN-gamma-treated host cells; stronger effect = lower value | activity change, negative = inhibition, % (concentration not given with the values); in the data active means activity change below about -70%, passing the limit was not always enough;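 further: host cells are HeLa cells infected with Toxoplasma gondii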
The depositor's hits bear a star; i = inactive; ! = a repeat was not active.

SMILES	Tg IFNy HTS
COCCO[C@@H]1C[C@@H]2CN(C(=O)c3ccncc3)CCN2C1	53
CC1=CC[C@@H]2CN(Cc3cc(=O)[nH]c(=O)[nH]3)C[C@@H]2C1	10
COc1cccc(OC[C@@H]2C3CCC(C3)N2Cc2cccnc2)c1 (some centres undefined)	-30
C=CCOCc1cncc2c1CCN(CC1CCOCC1)C2	-5
CN(C)C(=O)Oc1ccc(Br)cc1C(=O)Nc1ccc(F)c(Cl)c1	-101*
COCC12CCCOC1CCN(Cc1ccncc1)C2 (centres undefined)	0
N#Cc1cccc(CN2C[C@@H]3CN(c4ncccn4)C[C@@H]3C2)c1	-3
COc1ccc(NC(C)=O)cc1NC(=O)c1cc2cccnc2n(Cc2ccccc2)c1=O	-12
CCCn1c(C)c(C(=O)c2cccc3ccccc23)c2ccccc21	33
Cn1cc(C(=O)NCc2cncc3c2CCNC3)cn1	4
COc1ccc(CNC(=O)c2cc3cccnc3n(Cc3ccc(F)cc3)c2=O)cc1	-43
CCCSc1ncc(CN2CCN3CCN(C)CC3C2)cn1 (centres undefined)	36
O=[N+]([O-])c1cc([As](=O)(O)O)ccc1O	17
Cc1cc(CN2CCO[C@@H]3[C@H]2CC[C@H]3OCC(C)C)no1	-8
CC(C)[C@]12O[C@H]1[C@@H]1O[C@]13[C@]1(O[C@H]1C[C@H]1C4=C(CC[C@@]13C)C(=O)OC4)[C@@H]2O	-83*
CCc1cnc(N2CCN3C[C@H](OCC4CC4)C[C@@H]3C2)nc1	-15
COc1cccc(CNC(=O)c2cc3cccnc3n(Cc3ccccc3F)c2=O)c1	14
CCOc1ccc(/C=C/C(=O)C2C(=O)NC34CCCCC3C2c2ccccc2O4)cc1OC (centres undefined)	-80*
CCOC1C2CCC1N(Cc1c(C)noc1C)C2 (centres undefined)	1
COCc1cncc2c1CCN(S(=O)(=O)C1CC1)C2	16
COc1cccc([C@@H]2CN(C(=O)C3CCOCC3)[C@@H]3C4CCN(CC4)[C@@H]32)c1	-2
COc1ccc(C2=CCN(Cc3ccccc3)CC2)cc1OC	277
COCc1cncc2c1CCN(C1CCOC1)C2 (centres undefined)	-109*
COc1ccc(NC(=O)c2cc3cccnc3n(Cc3ccc(Cl)cc3)c2=O)cc1OC	58
Cc1ccc(CN2CCC3O[C@@H](COc4cccnc4)CCC32)o1 (some centres undefined)	72
SMILES	Tg IFNy HTS
CNC(=O)[C@@H]1CC2CN(C(=O)c3cnoc3C)CC2N1C(C)C (some centres undefined)	1
c1ccc(N2CCNCC2)c(-c2cccc3cccnc23)c1	11
c1csc(CN2CCN(CC3CC3)c3ncccc3C2)c1	-22
O=C(NCc1ccccc1)[C@H]1C[C@H]2CNC[C@H]1O2	30
Cc1cnc(N2CCC3C(C[C@@H](Cn4cncn4)N3C)C2)nc1 (some centres undefined)	-1
CCCC1C(c2ccccc2)NC(c2ccccc2)CC1(O)c1ccc(F)cc1 (centres undefined)	-97*
COc1ccc(Cl)cc1NC(=O)c1cc2cccnc2n(Cc2ccc(F)cc2)c1=O	42
CN(C)CC1CCC2(COCCN(Cc3cccnc3)C2)O1 (centres undefined)	-28
CCOP(=S)(OCC)Oc1nc(Cl)c(Cl)cc1Cl	-76*!
CN1CCN(S(=O)(=O)c2cn(C)cn2)Cc2cccnc21	-16
CCN1C[C@]23CNC[C@@H](C[C@H]2S1(=O)=O)O3	26
C[C@]12CC[C@H]3[C@@H](CCC4=CC(=O)CC[C@@H]43)[C@@H]1CC[C@@H]2O	-76*
COc1ccc(C2=NCC(=O)N(Cc3nc(-c4ccccc4)oc3C)c3sc4c(c32)CCCC4)cc1	-87*
O=C1CC[C@@]2(O)[C@H]3Cc4ccc(O)c5c4[C@@]2(CCN3CC2CC2)[C@H]1O5	-8
C=CCN1CCN(Cc2nccn2C)Cc2cccnc21	-6
C=CCN1CC[C@@H]2[C@@H]1CCN2C(=O)c1cncc(C)c1	-98*
CC(C)N(C)[C@H]1CN(C(=O)Cc2ccccn2)C[C@H]2CCCO[C@H]21	36
Cn1nc(C2NCCc3[nH]cnc32)c2c(Cl)cccc21 (centres undefined)	-22
CO[C@H]1CCC(O[C@H]2CC([C@]3(C)CC[C@]4(C[C@H](O)[C@@H](C)[C@@H]([C@@H](C)/C=C(\C)C(=O)[C@H](C)C[C@H](C)C(=O)O)O4)O3)O[C@]3(O[C@@H](C4O[C@@](O)(CO)[C@H](C)C[C@@H]4C)C[C@@H]3C)[C@@H]2C)O[C@@H]1C (some centres undefined)	-78*
O=Cc1cn(Cc2ccc(F)cc2)c2ccccc12	-3
Cc1nn(C)c(Cl)c1S(=O)(=O)N1C2CCC1c1cnc(N3CCOCC3)nc1C2 (centres undefined)	-2
C[C@]12CC[C@@H]3c4ccc(O)c(O)c4CC[C@H]3[C@@H]1CC[C@@H]2O	35
C[C@]12CC[C@H](O)C[C@H]1CC[C@@H]1[C@@H]2CC[C@]2(C)[C@@H](C3=CC(=O)OC3)CC[C@]12O	-85*
CCCCNC(=O)c1cc2cccnc2n(Cc2ccccc2)c1=O	-6
Cc1cccc(NC(=O)c2c(O)c3cccnc3n(Cc3ccccc3)c2=O)c1	139
SMILES	Tg IFNy HTS
Cc1nn(CCNC(C)Cn2ccnc2)c(C)c1Cl (centres undefined)	-3
CCn1c(CC2CCN(C(=O)C3C(C)(C)C3(C)C)CC2)n[nH]c1=O	3
COc1ccc(C)cc1NC(=O)c1c(O)c2cccnc2n(Cc2ccccc2)c1=O	45
Cc1oc(-c2ccccc2)nc1CN1C(=O)CN=C(c2ccc(F)cc2)c2c1sc(C)c2C	-40
COc1cccc(C(=O)Nc2ccc(Br)cc2C(=O)c2ccccc2Cl)c1	57
COc1cccc(NC(=O)c2cc3cccnc3n(Cc3ccccc3)c2=O)c1	6
COCCN1CCN(C2CCOC2)Cc2cccnc21 (centres undefined)	-13
Cc1cccc(CNC(=O)c2c(O)c3cccnc3n(Cc3ccccc3)c2=O)c1	-119*
O=C(NCCc1ccccc1)c1cc2cccnc2n(Cc2ccc(F)cc2)c1=O	121
CCOc1ccc(NC(=O)c2cc3cccnc3n(Cc3ccccc3)c2=O)cc1	103
O=C(Nc1ccc2c(c1)OCCO2)c1c(O)c2cccnc2n(Cc2ccccc2)c1=O	211
CO[C@H]1CCN(C(=O)c2cccc(C)n2)[C@H]2CN(CC3CC3)C[C@@H]12	61
O=C(Nc1ccc(Br)cc1F)c1cc2cccnc2n(Cc2ccccc2)c1=O	108
CNC(=O)Oc1c(Cl)cc(Cl)cc1Cl	20
CC(O)CN1C[C@H]2CCC[C@@H](CNc3ncccn3)[C@@H]2C1 (some centres undefined)	14
COCCN1CCC2(CCCN(Cc3ccccn3)C2)C1=O (centres undefined)	5
CCCCCOc1c(OC)ccc2cc(C(=O)NCc3ccc4c(c3)OCO4)c(=O)[nH]c12	-74*!
O=C(NCc1ccccc1)c1cc2cccnc2n(Cc2ccc(Cl)cc2)c1=O	-24
Cn1cc(CN2C[C@H]3COC[C@@]3(COc3ncccc3F)C2)cn1	-1
O=C(c1cccc(Cl)c1)C1CCCN(C2CCCCC2)C1 (centres undefined)	-3
COCCNC(=O)C[C@H]1COC[C@@H]2CN(Cc3cc(C)on3)C[C@@H]12	-28
Cc1cccc(CN2CCC3(CC(NS(=O)(=O)C4CC4)C3)C2)n1 (centres undefined)	-9
